Source: PubChem BioAssay (Pan Lab, Icahn School of Medicine at Mount Sinai)
The sample as a whole holds a higher share of hits than the screen did.
RBX1-CUL1 inh = human ROC1-CUL1 E3 ligase inhibition; P62877+Q13616; AID 1347404; in vitro K48 di-Ub FRET, acceptor:donor ratio, 45 min; actives 0.6% (n = 140,000); inhibition, % at 10 µM; in the data active means inhibition above about 25%
Target sequence (P62877 whole entry, looked up): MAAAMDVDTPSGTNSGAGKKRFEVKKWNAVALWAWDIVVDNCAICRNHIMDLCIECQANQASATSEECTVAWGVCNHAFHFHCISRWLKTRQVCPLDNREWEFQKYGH
Target sequence (Q13616 whole entry, looked up): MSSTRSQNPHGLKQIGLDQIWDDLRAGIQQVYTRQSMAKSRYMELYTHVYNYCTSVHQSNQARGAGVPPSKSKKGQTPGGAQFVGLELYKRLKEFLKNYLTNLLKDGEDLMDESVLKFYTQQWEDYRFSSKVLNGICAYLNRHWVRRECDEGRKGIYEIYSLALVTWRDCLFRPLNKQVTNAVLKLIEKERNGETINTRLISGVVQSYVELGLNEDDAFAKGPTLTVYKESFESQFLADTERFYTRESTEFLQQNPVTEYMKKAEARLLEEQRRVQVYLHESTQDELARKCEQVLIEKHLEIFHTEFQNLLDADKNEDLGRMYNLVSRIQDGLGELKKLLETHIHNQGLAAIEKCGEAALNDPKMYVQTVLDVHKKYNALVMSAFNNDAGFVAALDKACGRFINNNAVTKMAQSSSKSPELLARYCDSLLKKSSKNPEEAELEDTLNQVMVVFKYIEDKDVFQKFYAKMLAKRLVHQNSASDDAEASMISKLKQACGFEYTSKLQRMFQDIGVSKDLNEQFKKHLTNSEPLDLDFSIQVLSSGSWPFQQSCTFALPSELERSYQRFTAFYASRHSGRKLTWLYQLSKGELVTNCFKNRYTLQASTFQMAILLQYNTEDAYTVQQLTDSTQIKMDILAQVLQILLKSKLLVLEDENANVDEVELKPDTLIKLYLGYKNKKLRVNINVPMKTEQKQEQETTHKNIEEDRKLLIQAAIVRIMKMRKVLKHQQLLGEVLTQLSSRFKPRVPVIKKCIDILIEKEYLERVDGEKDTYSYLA
An asterisk follows results filed as active.

SMILES | RBX1-CUL1 inh
CCOC(=O)c1c(NSc2ccccc2[N+](=O)[O-])sc2c1CCCC2 | 6.1
CCC(=O)N1c2ccccc2C(C)(c2ccccc2)CC1(C)C (stereo not given) | 2.6
Cc1ccc(Sc2cc(NS(=O)(=O)c3ccccc3)c3ccccc3c2O)cc1 | 70.1*
COc1ccc(N2CCN(CCCNC(=O)Nc3ccccc3)CC2)cc1 | 1.3
CCOC(=O)C1=C(C)N=c2s/c(=C/c3ccccc3O)c(=O)n2C1c1ccc2c(c1)OCO2 (stereo not given) | -6.1
O=C(CN1C(=O)c2cccc3cccc1c23)Nc1ccc2c(c1)OCO2 | 1.3
CCCN1C(C(=O)c2ccccc2)=C(OC(=O)c2ccc(OC)cc2)c2ccccc2S1(=O)=O | 3.7
Cc1[nH]n(-c2ccccc2)c(=O)c1CCc1ccccc1 | -3.7
CCCc1ccc(-c2n[nH]c3c2CN(C(=O)c2cnc(C)nc2)CC3)cc1 | 4.3
C=CCn1c(SCC(=O)Nc2sc(C(=O)OCC)c(C)c2C(=O)OCC)nc2scc(-c3ccco3)c2c1=O | 7.8
COc1cccc(Cn2nnc3c2C(=O)c2ccccc2C3=O)c1 | -0.8
Cc1cc(C(=O)O)ccc1-c1ccc(/C=C2\SC(=O)N(CC(=O)N3CCOCC3)C2=O)o1 | 0.1
c1ccc(-n2cnc3ccccc32)nc1 | 4.1
COC(=O)c1c(OCCc2ccccc2F)cc(=O)n2c1CCN(C(=O)c1ccccc1Cl)CC2 | -0.2
COCC(=O)N1CCC(Oc2ccccc2C(=O)N2CCC[C@H]2CO)CC1 | 0.3
COc1c(I)cc(I)cc1/C=C1\C(=O)NN(c2ccc(Cl)c(Cl)c2)C1=O | 89.2*
O=C(O)c1ccccc1-c1c2cc(Cl)c(=O)cc-2oc2c1CC(Cl)C(O)=C2 (stereo not given) | 128.8*
O=C1C(=Cc2ccc(N3CCCCCC3)o2)C(=O)c2ccccc21 | 3.7
COc1cc(Cl)cc(/C=C2/C(=O)NN(c3ccc(F)c(Cl)c3)C2=O)c1O | 94.1*
COc1cc(/C=C2\SC(=Nc3cc(C)cc(C)c3)NC2=O)cc(Br)c1O | 8.2
N#C/C(=N\Nc1c(Cl)cc(Cl)cc1Cl)C(=O)c1ccccc1 | -9.6
O=C(Nc1nc2ccccc2s1)c1cccnc1Cl | 0.5
COc1ccc(-n2c(=O)c3c4c(sc3n(Cc3ccc(F)cc3)c2=O)CN(C(C)=O)CC4)c(OC)c1 | 8.1
CCSc1nnc2n(-c3ccccc3)c(=O)c3c(C)c(C)sc3n12 | 4.8
COc1ccc(C2C3CCc4ccccc4C3=NN2C(=O)CSc2ccccc2)cc1 (stereo not given) | -3.8
SMILES | RBX1-CUL1 inh
O=C(O)c1cccnc1SCc1c(F)c(F)c(F)c(F)c1F | 12.6
CCCCC1(C)OC(=O)C(=Cc2ccc3c(c2)OCO3)C(=O)O1 (stereo not given) | -4.8
CCCc1nn2c(=O)cc(N3CCCCC3)nc2s1 | -9.1
Cn1nccc1C(=O)C#Cc1ccccc1 | 61.9*
COCCNC(=O)Cn1cc2c(n1)-c1c(oc(C(=O)N3CCCC3)c1C)CC2 | -7.3
O=[N+]([O-])c1ccsc1C1OCCO1 | -8.1
COc1ccc(CNc2c(F)c(F)c3nc4c(cc3c2F)c(-c2ccccc2)nn4C)cc1 | 95.6*
CCCCC1C(=O)N=C2CC(c3ccccc3)CC(=O)C2C1=O (stereo not given) | 27.7*
CCCC1Oc2c(Cl)cccc2N(O)C1=O (stereo not given) | 14.7
Cc1[nH]n(-c2ccccc2)c(=O)c1C(c1ccc(C(=O)O)cc1)c1c(C)[nH]n(-c2ccccc2)c1=O | -11.9
COc1cc(C2NC(=S)N=C3CCCC(=O)C32)ccc1OCC(=O)Nc1ccccc1C (stereo not given) | 4.5
COc1ccc(C(=O)CSc2nc(-c3ccccc3)c(-c3ccccc3)[nH]2)cc1 | 4.2
Nc1ccc(/C=C/c2ccc(Nc3nc(Nc4ccccc4)nc(N4CCOCC4)n3)cc2S(=O)(=O)O)c(S(=O)(=O)O)c1 | 37.2*
CC1=C([N+](=O)[O-])CS(=O)(=O)/C1=C\c1ccco1 | 6.7
O=C(NC1CCCCC1)N1CCCn2c(SCc3ccccc3Cl)nnc21 | 5.7
O=C(Cc1csc(-c2ccccc2)n1)N(Cc1ccncc1)Cc1cccc(OCCc2ccc(F)cc2)c1 | -0.1
C=CCSC1=N/C(=C\c2ccc(C)cc2)C(=O)N1CC=C | 14.2
Cc1ccc(N2NC(=O)/C(=C/c3cc4c(cc3Cl)OCO4)C2=O)cc1C | 64.5*
CNCc1ccc(OCc2ccc(Cl)cc2Cl)cc1 | -6.1
CCOc1cc(/C=C2\C(=O)NN(c3ccccc3)C2=O)cc(Br)c1OCCCOc1cccc(C)c1 | 34.6*
CCOC(=O)c1c(NC(=O)CCCC(=O)O)sc(C)c1-c1ccc(F)cc1 | 3.0
O=C(/C=C/c1cnc[nH]1)N1CCc2[nH]nc(-c3cccc(Cl)c3)c2C1 | 4.0
CCCCCCCC(=O)N=C1C(=O)N(c2ccccc2)N(C)C1C (stereo not given) | 11.4
CC(C)C(C(=O)O)n1c(O)c(C=C2C=Nc3ccccc32)sc1=S (stereo not given) | 25.3*
CN(C)c1nc(SCC(N)=O)nc(N(C)C)n1 | 6.9
SMILES | RBX1-CUL1 inh
COc1ccc2nc(C)c3c(c2c1)OC(C)C3 (stereo not given) | -1.8
O=C1NN(c2ccc(Cl)c(Cl)c2)C(=O)/C1=C\c1ccc(-c2ccc(Br)cc2C(=O)O)o1 | 71.4*
NCCNc1nc(-c2cccc(Br)c2)nnc1-c1ccccc1 | 54.4*
Cc1ccc(SCc2c(C(=O)O)nnn2-c2nonc2N)cc1 | -0.3
O=C1NC(=Nc2ccc(F)cc2)S/C1=C\c1ccc(OCc2cccc(C(=O)O)c2)cc1 | 14.1
CCOc1ccc2nc3cc(NC(=O)c4ccco4)ccc3c(N)c2c1 | 97.4*
COc1ccc(C(C2C(=O)Oc3ccc(C)cc3C2=O)C2C(=O)Oc3ccc(C)cc3C2=O)cc1 (stereo not given) | 69.2*
Cc1ccc(-c2cc(C(=O)Nc3sc4c(c3C(N)=O)CCC(C(C)(C)C)C4)c3ccccc3n2)o1 (stereo not given) | -1.6
Cc1c(N=Cc2cc3c(cc2[N+](=O)[O-])OCO3)cccc1[N+](=O)[O-] | 90.7*
CCOc1cc(C)c(C)cc1S(=O)(=O)NC(C)C | 1.9
Cc1c(Cl)cccc1NC(=O)CSc1nc2ccccc2[nH]1 | -3.5
Cc1ccc(C)c(NC(=O)CN(Cc2ccccc2)S(=O)(=O)c2ccc3nc(C)sc3c2)c1 | 0.8
Cc1ccc(C(C)C)c(OCC(=O)Nc2ccc(S(=O)(=O)Nc3cc(C)nc(C)n3)cc2)c1 | 1.9
Nc1ccc(/C=C\c2ccc(-n3nc4ccc5c(S(=O)(=O)O)cccc5c4n3)cc2S(=O)(=O)O)c(S(=O)(=O)O)c1 | 67.8*
CCOc1cc(-c2nc3sc(C)c(C)c3c(=O)[nH]2)ccc1OCc1ccccc1C#N | -0.3
COc1ccc(-c2[nH]nc3c2C(c2ccc(Br)cc2)C(C#N)C(=N)O3)cc1 (stereo not given) | 13.7
Oc1c(Br)cc(Br)nc1Br | 1.6
COc1ccc(C2C3=C(N=c4s/c(=C/c5ccc(OCc6cccc(C(=O)O)c6)c(OC)c5)c(=O)n42)c2ccccc2CC3)cc1 (stereo not given) | 42.9*
CCOC(=O)c1c(-c2ccc(OC)cc2)csc1NC(=S)NC(=O)CSc1ccccc1 | -6.5
CCc1ccc(N2NC(=O)/C(=C/c3ccc(-c4ccccc4F)o3)C2=O)cc1 | -1.2
O=C1CCC(CCNCCOc2ccc(F)cc2)N1Cc1nc(-c2ccccc2)cs1 (stereo not given) | 2.0
O=S1(=O)N=C(C(Cl)Cl)Nc2ccccc21 | 3.8
Fc1c(F)c(F)c2nc3c(cc2c1F)c(-c1ccccc1)nn3-c1ccccc1 | 2.6
COc1cccc(/C=C2\CCC(=C3SCCS3)C2=O)c1 | -6.7
Cc1ccc(NC(=S)NC(C)C)cc1 | 1.6
SMILES | RBX1-CUL1 inh
Cc1ccc(NC(=O)CN2C(=O)c3ccccc3C2=O)cc1Cl | -11.4
CC(=O)c1cc2c3c(c1)C1C=CCC1C(c1ccc([N+](=O)[O-])cc1)N3CC1CC=CC21 (stereo not given) | -1.8
C=CCn1c(CNc2cccc3ccccc23)nnc1SCC(=O)N/N=C/c1ccc(OC)cc1OC | 6.9
Cc1ccccc1S(=O)(=O)NCCC(C)C | -7.2
Cc1ccccc1NC(=O)Cc1cccs1 | 6.5
COc1cc(/C=C2/C(=O)NN(c3ccccc3)C2=O)cc(OC)c1O | 9.6
